Among the data in PubChem BioAssay (NCI) are growth values, retold here.

SMILES strings stand for the structures. Compounds without any hit were thinned out: in the full panel of roughly 83,000, 20% have a hit.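 Values shown are percent growth following 48 h exposure of cells in 96-well plates to a single concentration of compound; below 10 was considered active.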 Unmarked numbers belong to inactive results. Active and inactive are the calls of the source.

In the first experiment the test system is MDA-MB-435 melanoma. The experiment can be described thus: NCI-60 one-dose screen, 48 h (100 = growth as untreated, 0 = no growth, -100 = all killed). The note with it: 10 µM unless noted.
In the case of `COc1ccc(-c2nc(SCC(C)C)nc(N/N=C\c3cccc([N+](=O)[O-])c3)c2C#N)cc1`, the growth was 67.3%.

In the case of `C=C1C(=O)O[C@@H]2C[C@@H](C)CCC(=O)[C@](C)(OC(C)=O)C[C@H](OC(=O)/C(C)=C\C)[C@@H]12`, the growth was 65.9%.

With `C=C1C(=O)O[C@@H]2C[C@@H](C)/C=C\C(=O)[C@](C)(OC(C)=O)C[C@H](OC(=O)/C(C)=C\C)[C@@H]12`, the growth was -53.4% (active).

Consider `CCCCCCNC(=O)Oc1ccc(/C(=C(/C)c2ccc(OC)cc2)c2ccc(OCCN3CCCC3)cc2)cc1`, for which the growth is 74.4%.

As for `CN(C)c1ccc(/C=N/Nc2nc(N/N=C/c3ccc(N(C)C)cc3)nc(N3CCOCC3)n2)cc1`, the growth is 104%.

`COc1ccc(-c2oc3cc(O)cc(O)c3c(=O)c2OC)cc1O`: the growth was -34.3% (active).

Another experiment relates to SW-620 colon. The description is as above. The note with it: 10 µM unless noted.
Take `O=C(COc1ccc(/C=C2\SC(=O)NC2=O)cc1)Nc1ccc(C(=O)/C=C/c2cc3ccccc3nc2Cl)cc1`: the growth was 88.7%.

Regarding `CC(C)Sc1nc(NC2CC2)c(C#N)c(-c2ccccc2)n1`, the growth is 82.6%.

On to `O=C(COc1cccc2cccnc12)Nc1ccc(C(=O)/C=C/c2ccc(Cl)cc2)cc1`, for which the growth is 93.6%.

For `Oc1ccc(CSc2nnc(-c3ccc(Br)cc3)n2-c2ccccc2)c2cccnc12`, the growth is 26.6%.

Take `COc1ccccc1N1CCN(C2=NN=C(c3cccc(Cl)c3)c3ccccc3C2)CC1`: the growth is 20.9%.

With `O=C1/C(=C/c2ccc([N+](=O)[O-])cc2)SC(=Nc2ccccc2)N1Nc1ccccc1`, the growth was 43.2%.

For the compound `COc1ccc([C@H]2c3[nH]c4ccccc4c3C[C@@H]3C(=O)N(C4CCN(Cc5ccccc5)CC4)CC(=O)N23)c(OC)c1`, the growth was 79.9%.

Consider `CC1OC(O[C@@H]2[C@H](O)C(CO)OC(O[C@H]3COC(O[C@H]4CC[C@]5(C)[C@H]6CC[C@]78OC[C@@]9(CCC(C)(C)C[C@H]97)[C@H](O)C[C@@]8(C)[C@]6(C)CC[C@H]5C4(C)C)[C@@H](OC4OC(CO)[C@@H](O)[C@@H](O)[C@@H]4O)[C@@H]3O)[C@H]2OC2OC[C@@H](O)[C@@H](O)[C@@H]2O)[C@@H](O)[C@@H](O)[C@H]1O` (some centres undefined), for which the growth is -75.9% (active).

In the case of `N#Cc1c(-c2cccs2)cc(-c2cnccn2)nc1SCC(=O)NNC(=S)Nc1ccc(F)cc1`, the growth is 105%.

For the compound `O=C1NC(=O)c2c1c1c3ccccc3ccc1c1[nH]c3ccccc3c21`, the growth is 28.2%.

On to `COc1ccc(-c2ccc3c4c(cccc24)C(=O)N(N2C(=O)c4cccc5cccc(c45)C2=O)C3=O)cc1`, for which the growth was 96.2%.

As for `NS(=O)(=O)c1ccc(Nc2nc(N/N=C/c3ccc(C(F)(F)F)cc3)nc(Nc3ccccc3)n2)cc1`, the growth was 54.8%.

With `COc1cc(CNC(=O)/C=C/c2ccccc2)ccc1OCC(=O)NO`, the growth is 107%.

Regarding `NS(=O)(=O)c1ccc(Nc2nc(N/N=C/c3ccc(F)cc3)nc(Nc3ccccc3)n2)cc1`, the growth is 75.7%.

`C=C1C(=O)O[C@@H]2C[C@@H](C)[C@H](OC)CC(=O)[C@](C)(OC(C)=O)C[C@H](OC(=O)/C(C)=C\C)[C@@H]12`: the growth was 15.6%.

Turning to `O=C(c1ccc(O)cc1)[C@@H]1[C@@H]2CCCN2[C@@]2(C(=O)N(C(=O)c3ccc(F)cc3)c3ccccc32)[C@H]1c1ccc(F)cc1`, the growth was 113%.

As to `Cc1ccc(-n2cc(/C=C/C(=O)c3ccc(S(C)(=O)=O)cc3)c(-c3ccc(S(C)(=O)=O)cc3)n2)cc1`, the growth is 64.9%.

Turning to `Cc1ccc(Cc2cnc(NC(=O)/C(C#N)=C/c3ccc(-c4ccc(Cl)cc4)o3)s2)cc1`, the growth was 93.9%.

For `C=C(C)C(=O)O[C@H]1C[C@@]2(C)OC(=CC2=O)/C(C)=C\[C@H]2OC(=O)C(=C)[C@H]12`, the growth is -41.7% (active).

Turning to `CCN(CC)CCN1C(=O)c2c(c3c4cc(Br)ccc4[nH]c3c3ccc4ccccc4c23)C1=O`, the growth was -61.6% (active).

With `Oc1ccc(CSc2nnc(-c3ccc(Oc4ccccc4)cc3)o2)c2cccnc12`, the growth was 2.32% (active).

Turning to `O=C1c2c(c3c4cccnc4[nH]c3c3ccc4ccccc4c23)C(=O)N1CCN1CCOCC1`, the growth is 47.1%.

In the case of `O=c1[nH]c(CCl)nc2c1cnn2-c1ccccc1`, the growth was 102%.

As to `C=C1C(=O)O[C@@H]2/C=C(/C)C3=CC(=O)[C@@](C)(C[C@H](OC(=O)/C(C)=C\C)[C@@H]12)O3`, the growth was -28.7% (active).

With `O=C1CC2(CCOCC2)Oc2ncccc21`, the growth is -54.6% (active).

Consider `O=C(Nc1ccc(F)cc1)c1cc(-c2ccc(F)cc2F)ccc1O`, for which the growth was 17%.

Consider `COc1ccc(/C=N\NC(=O)c2ccc3nc(-c4ccc(Br)cc4)[nH]c3c2)cc1`, for which the growth is 23.5%.

On to `O=C(O)c1ccc(-n2cc(CNc3ccc(Cl)cc3)c(-c3ccc(F)cc3)n2)cc1`, for which the growth is 106%.

With `COc1cc(/C=N/n2cnc3oc(-c4ccccc4)cc3c2=N)cc(CN2CCCC2)c1O`, the growth is -59.4% (active).

As to `CCOC(=O)c1c(NCC(=O)Nc2cccc(Cl)c2)sc2c1CCCC2`, the growth was 76.1%.

In the case of `Cc1ccc(-c2csc(N/N=C/c3nc4ccccc4n3C3CC3)n2)cc1`, the growth was -72% (active).

For `C#C[C@]1(O)CC[C@H]2[C@@H]3CC=C4c5sc(Nc6cccc(C)n6)nc5CC[C@]4(C)[C@H]3CC[C@@]21C`, the growth was -22.6% (active).

With `COc1ccc(-c2nc(SCC(C)C)nc(N/N=C\c3cccc([N+](=O)[O-])c3)c2C#N)cc1`, the growth was 56.9%.

As for `C=C1C(=O)O[C@@H]2C[C@@H](C)CCC(=O)[C@](C)(OC(C)=O)C[C@H](OC(=O)/C(C)=C\C)[C@@H]12`, the growth was 45.7%.

For `C=C1C(=O)O[C@@H]2C[C@@H](C)/C=C\C(=O)[C@](C)(OC(C)=O)C[C@H](OC(=O)/C(C)=C\C)[C@@H]12`, the growth was -29.5% (active).

As to `CCCCCCNC(=O)Oc1ccc(/C(=C(/C)c2ccc(OC)cc2)c2ccc(OCCN3CCCC3)cc2)cc1`, the growth is 62.6%.

For `CN(C)c1ccc(/C=N/Nc2nc(N/N=C/c3ccc(N(C)C)cc3)nc(N3CCOCC3)n2)cc1`, the growth is 83.8%.

For `COc1ccc(-c2oc3cc(O)cc(O)c3c(=O)c2OC)cc1O`, the growth is 29.6%.
